Bioassay records deposited in PubChem by The Scripps Research Institute Molecular Screening Center.
GPR151 ag: human GPR151 activation. hit rate 1% among 650,000. Q8TDV0. PathHunter beta-arrestin GPR151 cells, luminescence. AID 1508602. activation, % at 11.2 µM; in the data active = activation above about 4.9%;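 also: 0% = median of compound wells and 100% = cells with positive control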
FBW7 act: human FBW7 E3 ligase activation, primary screen | normalized activity (activation), % at 26.1 µM | Q969H0 | hit rate 0.13% among 650,000 | AlphaScreen FBW7–phospho-cyclin E peptide binding, activator screen | AID 1259310; in the data active = normalized activity above about 1.9%;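 also: purified mutant Fbw7 with reduced substrate affinity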
Target sequence (Q969H0 whole entry, looked up): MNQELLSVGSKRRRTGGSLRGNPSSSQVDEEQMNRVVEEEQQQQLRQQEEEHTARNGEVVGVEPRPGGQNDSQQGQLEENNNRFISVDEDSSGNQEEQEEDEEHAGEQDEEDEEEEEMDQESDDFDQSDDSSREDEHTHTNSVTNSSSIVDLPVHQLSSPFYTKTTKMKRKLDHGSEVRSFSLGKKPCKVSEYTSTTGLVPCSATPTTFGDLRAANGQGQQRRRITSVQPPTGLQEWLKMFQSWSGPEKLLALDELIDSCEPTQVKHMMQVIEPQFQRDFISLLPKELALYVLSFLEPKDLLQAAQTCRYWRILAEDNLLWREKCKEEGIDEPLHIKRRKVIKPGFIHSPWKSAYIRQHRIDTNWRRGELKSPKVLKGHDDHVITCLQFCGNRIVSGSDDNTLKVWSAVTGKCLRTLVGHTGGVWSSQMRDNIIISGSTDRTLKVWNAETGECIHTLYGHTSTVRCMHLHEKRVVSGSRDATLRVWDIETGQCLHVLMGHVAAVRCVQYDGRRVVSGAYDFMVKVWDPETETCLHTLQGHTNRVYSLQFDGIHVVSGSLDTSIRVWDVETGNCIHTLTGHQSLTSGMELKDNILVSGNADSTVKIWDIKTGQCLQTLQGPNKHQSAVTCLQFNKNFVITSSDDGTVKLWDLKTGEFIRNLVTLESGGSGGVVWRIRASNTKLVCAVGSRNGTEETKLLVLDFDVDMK
TEAD-YAP inh: TEAD-YAP interaction inhibition | HEK-TIYL cells, TEAD-Gal4/YAP UAS-luciferase luminescence | inhibition, % at 9.12 µM | hit rate 1.4% among 640,000; in the data active = inhibition above about 32%;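 also: 0% = median of test compound wells and 100% = reference inhibitor wells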
MITF primary: inhibitors of human MITF; O75030; AlphaScreen MITF homodimerization, bead proximity signal; inhibition, % at 2.6 µM; hit rate 0.91% among 650,000; in the data active = inhibition above about 50%;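 also: 0% = vehicle wells with protein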
Active calls of the source: *. Only some compounds are listed: those with a hit (about 3.4% of all), similar ones and a draw of the others.

`CCN(CC)c1ccc2c(Cl)c(Br)c(=O)oc2c1` gave GPR151 ag -1, FBW7 act 6.2*, TEAD-YAP inh 1 and MITF primary 6.
For Cc1cc(OCCN2CCCC2)ccc1[N+](=O)[O-] the results were GPR151 ag 1, FBW7 act 0, TEAD-YAP inh -5 and MITF primary 24.
For NC(=O)c1ccccc1NC(=O)c1ccc(Cl)cc1 the results were GPR151 ag -1, FBW7 act 0, TEAD-YAP inh -53 and MITF primary 4.
For O=C(Nc1ccc2c(c1)CN(C(=O)C1CCOCC1)CC2)c1ccccc1Cl the results were GPR151 ag 1, FBW7 act 0, TEAD-YAP inh 34* and MITF primary -2.
For COc1cc(Nc2nc(Nc3ccc(-n4ccnc4)cc3)nc3c2ncn3-c2ccsc2)cc(OC)c1OC the results were GPR151 ag 0, FBW7 act 0, TEAD-YAP inh 44* and MITF primary -3.
For O=C1NC(=O)N(Cc2ccco2)C(=O)/C1=C\c1ccc2c(c1)OCO2 the results were GPR151 ag 1, FBW7 act 0, TEAD-YAP inh -12 and MITF primary 72*.
COc1ccc(C(=O)n2c(=S)nc3ccccn32)cc1 was read as GPR151 ag -1, FBW7 act 0, TEAD-YAP inh 74* and MITF primary 9.
Screening c1cnc2ccc(Nc3nc(Nc4ccc(N5CCOCC5)cc4)c4ncn(-c5ccsc5)c4n3)cc2c1 returned GPR151 ag -2, FBW7 act 0, TEAD-YAP inh 38* and MITF primary -1.
`O=C1CCCN1CCn1cnc2c(NCCN3CCOCC3)nc(-c3ccc(N4CCOCC4)nc3)nc21` gave GPR151 ag 0, FBW7 act 0, TEAD-YAP inh -14 and MITF primary 1.
For Cc1ccc(NC(=O)CSc2ccc(C)cc2)cc1 the results were GPR151 ag 0, FBW7 act 0, TEAD-YAP inh -38 and MITF primary 11.
CN(C)CCNC(=O)c1cccn2c(=O)c3cc4ccccc4cc3nc12 was read as GPR151 ag 0, FBW7 act 0, TEAD-YAP inh 71* and MITF primary 2.
For Cc1ccc(Cl)cc1N(CC(=O)Nc1ccc2c(c1)OCO2)S(C)(=O)=O the results were GPR151 ag 3, FBW7 act 0, TEAD-YAP inh 1 and MITF primary -19.
Screening CCOc1ccc(S(=O)(=O)NCc2ccco2)c(C)c1C returned GPR151 ag -1, FBW7 act 0, TEAD-YAP inh -9 and MITF primary -1.
Cc1ccccc1-n1c(C)c(C)n2c3c(=O)n(CC(N)=O)c(=O)n(C)c3nc12 was read as GPR151 ag 2, FBW7 act 1, TEAD-YAP inh -3 and MITF primary -2.
For c1csc(CNc2ccc(-c3nc4ccccc4s3)cc2)c1 the results were GPR151 ag -6, FBW7 act 0, TEAD-YAP inh 86* and MITF primary 1.
For COc1ccccc1CN[C@H]1C[C@H]2C(=O)N[C@H](CO)C(=O)N2C1 the results were GPR151 ag 0, FBW7 act 0, TEAD-YAP inh -5 and MITF primary 17.
Screening CCC1(O)CC2CN(CCc3c([nH]c4ccccc34)[C@@](C(=O)OC)(c3cc4c(cc3OC)N(C=O)C3[C@]45CCN4CC=C[C@@](CC)([C@@H](OC(C)=O)[C@]3(O)C(=O)OC)[C@H]45)C2)C1 (stereo partly specified) returned GPR151 ag -1, FBW7 act 0, TEAD-YAP inh 69* and MITF primary 26.
Screening COc1cccc(NS(=O)(=O)c2ccc3c4c2CC(=O)N4CC(C)S3)c1 (stereo unspecified) returned GPR151 ag -2, FBW7 act 0, TEAD-YAP inh 40* and MITF primary 16.
NC1=NC(=O)/C(=C/c2ccc(-c3ccccc3)o2)S1 was read as GPR151 ag 1, FBW7 act 0, TEAD-YAP inh -46 and MITF primary -12.
`CCCCN1C(=O)c2cccc3c([N+](=O)[O-])ccc(c23)C1=O` gave GPR151 ag 1, FBW7 act 0, TEAD-YAP inh 11 and MITF primary 28.
`COc1ccc(/C=C2/SC(N3CCCC3)=NC2=O)c(OC)c1` gave GPR151 ag -1, FBW7 act 0, TEAD-YAP inh -37 and MITF primary 2.
Screening O=C(N=C1N=C2C=CC=CN2Cc2ccccc21)c1ccc(Cl)s1 returned GPR151 ag -5, FBW7 act 0, TEAD-YAP inh -27 and MITF primary -11.
`CC(=O)c1ccc(N2CCN(C(=O)CNS(=O)(=O)c3cccs3)CC2)cc1` gave GPR151 ag 0, FBW7 act 0, TEAD-YAP inh 8 and MITF primary 18.
For O=C(Nn1c(SCC(=O)N2CCN(c3ccccc3)CC2)nc2ccccc2c1=O)c1ccc(F)cc1 the results were GPR151 ag 0, FBW7 act 1, TEAD-YAP inh -11 and MITF primary 23.
Oc1ccc(CCNc2nc(Nc3ccncc3)nc3c2ncn3-c2ccccc2)cc1 was read as GPR151 ag 1, FBW7 act 0, TEAD-YAP inh 56* and MITF primary -4.
Screening COc1cccc(-c2cnn3ccc(Nc4cc(OC)c(OC)c(OC)c4)nc23)c1 returned GPR151 ag 1, FBW7 act 0, TEAD-YAP inh -3 and MITF primary 10.
Screening Cn1nc(CC(=O)Nc2ccc(Cl)cc2)c2ccccc2c1=O returned GPR151 ag -1, FBW7 act 1, TEAD-YAP inh 39* and MITF primary 19.
`c1cncc(CNc2nc(Nc3ccc4ncccc4c3)nc3c2ncn3-c2ccsc2)c1` gave GPR151 ag -1, FBW7 act 0, TEAD-YAP inh 33* and MITF primary 3.
Screening OCCC1CCCCN1c1ccnc2c(-c3cc4ccccc4o3)cnn12 (stereo unspecified) returned GPR151 ag 0, FBW7 act 0, TEAD-YAP inh 67* and MITF primary -11.
Screening COc1ccc(/C=N/NC(=O)c2cc(O)c(O)c(O)c2)cc1Cn1cnc([N+](=O)[O-])n1 returned GPR151 ag -1, FBW7 act 0, TEAD-YAP inh 5 and MITF primary 97*.
CCOc1ccc(NC(C)C(=O)N/N=C/c2cc(Cl)ccc2O)cc1 (stereo unspecified) was read as GPR151 ag 0, FBW7 act 0, TEAD-YAP inh 27 and MITF primary 25.
For COc1ccc(-c2nc(NC3CCN(Cc4ccccc4)CC3)c3ncn(C(C)C)c3n2)cc1 the results were GPR151 ag -3, FBW7 act 0, TEAD-YAP inh -3 and MITF primary 10.
CC1(C)CC(N2CCOCC2)=CC(=[N+]2CCOCC2)C1 was read as GPR151 ag 0, FBW7 act 0, TEAD-YAP inh 4 and MITF primary -9.
For CC1(C)CC(=NNC(=O)c2n[nH]c3c2CCC3)CC(C)(C)N1 the results were GPR151 ag 3, FBW7 act 0, TEAD-YAP inh 62* and MITF primary 4.
Screening NCCCNc1ccc(C(F)(F)F)cc1[N+](=O)[O-] returned GPR151 ag 0, FBW7 act 1, TEAD-YAP inh 5 and MITF primary 8.
Screening CCN(CC)c1ncnc(N)c1[N+](=O)[O-] returned GPR151 ag 0, FBW7 act 0, TEAD-YAP inh 63* and MITF primary 14.
